Assay results from PubChem BioAssay AID651739 (Broad Institute, 2012).
Out of some 5,600 compounds screened, about 4,100 (73%) were called active. Inconclusive results (about 4%) are left out. So high a share suggests a set chosen from earlier hits. A selection follows. A number with no mark means an inactive call.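 How the source made its calls: active means mean replicate inhibition above about 95% and at least 55% of replicates individually reaching it (limit read from the data); inconclusive means only one of the two criteria is met; inactive means neither criterion is met.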

Experiment: blockers of Trypanosoma cruzi growth in host cells – cell-based, NIH3T3 host, beta-gal parasite, luminescence, cherry-pick, confirmation (AID 651739)
Settings: T. cruzi beta-gal in NIH3T3, GalScreen luminescence, 90 h; at 8.35 µM; stronger effect = higher value

Compound | inhibition
O=S(=O)(c1ccccc1)N1CC[C@@H]2[C@@H](CO)Nc3ccc(-c4ccccc4F)cc3[C@@H]21 | 103% (active)
COc1ccccc1-c1ccc2c(c1)O[C@@H](CN(C)C)[C@H](C)CN([C@H](C)CO)S2(=O)=O | 22.8%
C[C@@H]1CN([C@H](C)CO)C(=O)c2cc(NC(=O)Nc3ccc(F)cc3)ccc2O[C@@H](C)CCCCO[C@H]1CN(C)Cc1ccc(Cl)c(Cl)c1 | 98.3% (active)
C[C@H](CO)N1C[C@H](C)[C@@H](CN(C)Cc2ccc(C(F)(F)F)cc2)OCCCC[C@H](C)Oc2ccc(NC(=O)C3CCCCC3)cc2C1=O | 98.1% (active)
CS(=O)(=O)N1[C@@H](C#N)[C@H](c2ccc(C#CC3CCCCC3)cc2)[C@@H]1CO | 103% (active)
C[C@@H]1CN([C@H](C)CO)C(=O)c2cc(NS(=O)(=O)c3ccc(Cl)cc3)ccc2O[C@@H](C)CCCCO[C@H]1CN(C)Cc1ccccc1 | 97.6% (active)
C[C@@H]1CN([C@H](C)CO)S(=O)(=O)c2ccc(C#Cc3ccncc3)cc2O[C@@H]1CN(C)S(=O)(=O)c1ccc(F)cc1 | 70.2%
CC(C)NC(=O)N1[C@H](C#N)[C@H](c2ccc(C#CC3CCCCC3)cc2)[C@H]1CO | 105% (active)
CC(=O)N1CC[C@@H]2[C@H](CO)Nc3ccc(C#Cc4ccccc4F)cc3[C@@H]21 | 70.2%
O=C(Cc1ccccc1)N1CC[C@H]2[C@H](CO)Nc3ccc(-c4ccccc4F)cc3[C@H]21 | 103% (active)
C[C@H]1CCCCO[C@H](CN(C)Cc2ccccc2)[C@@H](C)CN([C@@H](C)CO)C(=O)c2cc(NC(=O)c3ccccc3)ccc2O1 | 113% (active)
C[C@@H]1CN([C@@H](C)CO)C(=O)c2cc(C#Cc3ccccc3)cnc2O[C@H]1CN(C)C(=O)c1ccccn1 | 101% (active)
CN1C(=O)c2cc(NC(=O)c3cnccn3)ccc2OC[C@@H]2O[C@@H](CC(=O)N[C@H]3CCN(Cc4ccccc4)C3)CC[C@H]21 | 71.5%
Cc1noc(C)c1S(=O)(=O)N(C)C[C@H]1Oc2ccc(N(C)C)cc2CC(=O)N([C@H](C)CO)C[C@@H]1C | -37.8%
Cc1ccccc1-c1ccc([C@H]2[C@H]3CN(S(=O)(=O)c4ccc(F)cc4)CCCCN3[C@H]2CO)cc1 | 97.2% (active)
COc1ccc(NC(=O)Nc2ccc3c(c2)C(=O)N([C@H](C)CO)C[C@H](C)[C@H](CN(C)S(=O)(=O)c2ccc(Cl)cc2)OCCCC[C@H](C)O3)cc1 | 104% (active)
O=C(c1ccncc1)N1CCCCN2[C@H](CO)[C@H](c3ccc(-c4ccccc4)cc3)[C@H]2C1 | 105% (active)
Cc1ccc(S(=O)(=O)Nc2ccc3c(c2)C(=O)N([C@H](C)CO)C[C@H](C)[C@H](CN(C)Cc2ccc(Cl)c(Cl)c2)O3)cc1 | 102% (active)
O=C(c1cccnc1)N1CCCCN2[C@@H](CO)[C@H](c3ccc(C#Cc4ccccc4)cc3)[C@@H]2C1 | 112% (active)
C[C@@H]1CCCCO[C@@H](CN(C)Cc2ccc(Cl)c(Cl)c2)[C@H](C)CN([C@H](C)CO)C(=O)c2cc(NC(=O)Nc3ccc(F)cc3)ccc2O1 | 88.5%
C[C@@H]1CN([C@@H](C)CO)C(=O)c2cc(NC(=O)Nc3cccc4ccccc34)ccc2O[C@H]1CN(C)Cc1ccc(Cl)c(Cl)c1 | 97.9% (active)
Cc1ccc(S(=O)(=O)Nc2ccc3c(c2)C(=O)N([C@@H](C)CO)C[C@@H](C)[C@H](CN(C)C(=O)Nc2cccc4ccccc24)OCCCC[C@H](C)O3)cc1 | 97.1% (active)
C[C@@H]1CN([C@@H](C)CO)C(=O)CCCn2cc(nn2)CO[C@@H]1CN(C)S(=O)(=O)c1ccccc1F | -12.9%
C[C@@H]1CN([C@H](C)CO)C(=O)c2cccc(NC(=O)NC3CCCCC3)c2O[C@H]1CN(C)Cc1ccc(C(F)(F)F)cc1 | 89.1%
Cc1cccc(-c2ccc([C@@H]3[C@@H](CO)N4CCCCN(S(=O)(=O)c5cccs5)C[C@H]34)cc2)c1 | 106% (active)
Cc1ccc(S(=O)(=O)N(C)C[C@H]2OCCCC[C@H](C)Oc3ccc(NC(=O)Cc4ccccc4)cc3C(=O)N([C@@H](C)CO)C[C@@H]2C)cc1 | 110% (active)

Compound | inhibition
CCCC#Cc1ccc2c(c1)O[C@H](CN(C)C(=O)CC)[C@@H](C)CN([C@H](C)CO)S2(=O)=O | 99.3% (active)
C[C@@H]1CN([C@H](C)CO)C(=O)c2cc(C#Cc3ccccn3)cnc2O[C@H]1CN(C)Cc1ccccc1 | 102% (active)
C[C@@H]1CN([C@H](C)CO)C(=O)c2cc(NS(=O)(=O)c3cccs3)ccc2O[C@@H](C)CCCCO[C@H]1CN(C)Cc1ccc(C(F)(F)F)cc1 | 101% (active)
C[C@H](CO)N1C[C@H](C)[C@H](CN(C)C(=O)Nc2ccc3c(c2)OCO3)Oc2ncc(C#Cc3cccc(F)c3)cc2C1=O | 85.5%
CC(C)CC#Cc1ccc2c(c1)O[C@H](CN(C)S(=O)(=O)c1cccc(F)c1)[C@@H](C)CN([C@@H](C)CO)S2(=O)=O | 88.4%
C/C=C/c1ccc([C@H]2[C@@H](CNC(C)C)N(c3nc(CC)cs3)[C@H]2CO)cc1 | 101% (active)
COc1ccc(CN(C)C[C@H]2Oc3ccc(NS(=O)(=O)c4ccc(Cl)cc4)cc3CC(=O)N([C@@H](C)CO)C[C@H]2C)cc1 | 100% (active)
COc1ccccc1C#Cc1ccc([C@@H]2[C@H](CO)N3CCCCN(C(=O)C4CC4)C[C@@H]23)cc1 | 103% (active)
COc1ccc(NC(=O)N(C)C[C@@H]2Oc3c(NC(=O)NC4CCCCC4)cccc3C(=O)N([C@@H](C)CO)C[C@@H]2C)cc1 | 51.2%
CCCC#Cc1ccc([C@@H]2[C@@H](C#N)N(C(=O)C3CCCC3)[C@@H]2CO)cc1 | 107% (active)
C[C@H]1CN([C@@H](C)CO)C(=O)Cc2cc(NC(=O)Cc3cn(C)c4ccccc34)ccc2O[C@@H]1CN(C)Cc1ccc(C(F)(F)F)cc1 | 104% (active)
C[C@@H]1CN([C@H](C)CO)C(=O)c2cccc(NC(=O)c3cnccn3)c2O[C@@H]1CN(C)Cc1ccc(C(=O)Nc2ccccc2N)cc1 | 92.4%
COc1ccc(S(=O)(=O)Nc2ccc3c(c2)C(=O)N([C@@H](C)CO)C[C@H](C)[C@H](CN(C)Cc2ccc(C(F)(F)F)cc2)O3)cc1 | 104% (active)
Cc1cccc(-c2ccc([C@@H]3[C@H](CO)N4CCCCN(C(=O)c5ccc6c(c5)OCO6)C[C@@H]34)cc2)c1 | 105% (active)
OC[C@@H]1[C@H](c2ccc(C#CC3(O)CCCC3)cc2)[C@H]2CN(Cc3cncnc3)CCCCN12 | 99.2% (active)
COc1ccc(NC(=O)N(C)C[C@H]2OCCCC[C@H](C)Oc3ccc(NC(=O)Nc4ccc(C(F)(F)F)cc4)cc3C(=O)N([C@@H](C)CO)C[C@@H]2C)cc1 | 103% (active)
C[C@H]1CN([C@@H](C)CO)S(=O)(=O)c2ccc(C3=CCCCC3)cc2O[C@@H]1CN(C)Cc1ccccc1 | 102% (active)
O=C(c1ccc(F)cc1)N1CCCCN2[C@H](C1)[C@@H](c1ccc(C#CC3(O)CCCC3)cc1)[C@@H]2CO | 45.9%
O=S(=O)(c1ccccc1)N1CC[C@@H]2[C@@H](CO)Nc3ccc(C#Cc4cccc(F)c4)cc3[C@@H]21 | 100% (active)
CO[C@H](CN(C)S(=O)(=O)c1ccc(Cl)cc1)[C@@H](C)CN(Cc1ccccc1Cl)[C@H](C)CO | 110% (active)
Cc1ccc(-c2ccc3c(c2)O[C@H](CN(C)C)[C@@H](C)CN([C@H](C)CO)S3(=O)=O)cc1 | 88%
C[C@@H]1CN([C@@H](C)CO)C(=O)Cc2cc(NC(=O)C3CCCCC3)ccc2O[C@@H]1CN(C)Cc1ccc(C(=O)Nc2ccccc2N)cc1 | 103% (active)
CC(C)NC(=O)Nc1ccc2c(c1)C(=O)N([C@H](C)CO)C[C@H](C)[C@H](CN(C)C(=O)Nc1ccc(C(F)(F)F)cc1)OCCCC[C@@H](C)O2 | 110% (active)
COCC(=O)N1[C@H](CO)[C@@H](c2ccc(C#Cc3ccccc3F)cc2)[C@@H]1C#N | 107% (active)
CCN(C[C@H]1[C@H](c2ccccc2)[C@H](CO)N1C(=O)C1CC1)C(=O)NC1CCCC1 | -20.8%
COc1ccccc1NC(=O)N1CCCCN2[C@H](C1)[C@H](c1ccc(-c3ccccc3)cc1)[C@@H]2CO | 109% (active)

Compound | inhibition
C[C@@H]1CN([C@@H](C)CO)S(=O)(=O)c2ccc(C#Cc3ccc(F)cc3)cc2O[C@H]1CN(C)S(C)(=O)=O | 85.8%
COc1ccc(NC(=O)Nc2ccc3c(c2)C(=O)N([C@H](C)CO)C[C@@H](C)[C@H](CN(C)Cc2ccc(Cl)c(Cl)c2)OCCCC[C@@H](C)O3)cc1 | 98.8% (active)
O=C(C[C@@H]1C[C@@H]2c3cc(NC(=O)c4ccc5c(c4)OCO5)ccc3O[C@@H]2[C@@H](CO)O1)NCc1ccc(Cl)cc1 | 106% (active)
CCC(=O)N1CC[C@@H]2[C@@H](CO)N(C)c3ccc(-c4cccc(OC)c4)cc3[C@@H]21 | 99.1% (active)
O=S(=O)(Cc1ccccc1)N1CCCCN2[C@@H](CO)[C@@H](c3ccc(-c4ccc(F)cc4)cc3)[C@@H]2C1 | 96.2% (active)
C[C@H]1CN([C@@H](C)CO)S(=O)(=O)c2ccc(C#CC3CCCC3)cc2O[C@@H]1CN(C)C(=O)c1cccc(F)c1 | 96.6% (active)
C[C@H](CO)N1C[C@H](C)[C@@H](CN(C)C(=O)Nc2cc(F)ccc2F)Oc2cc(C#CC3CC3)ccc2S1(=O)=O | 108% (active)
CN1C(=O)c2cc(NC(=O)Nc3ccccc3F)ccc2OC[C@H]2O[C@H](CC(=O)NCc3ccc(-c4ccccc4)cc3)CC[C@H]21 | 108% (active)
COCC#Cc1ccc([C@@H]2[C@H](CO)N3CCCCN(C(=O)CN(C)C)C[C@@H]23)cc1 | 57.7%
O=C(c1cnccn1)N1CC[C@@H]2[C@H](CO)Nc3ccc(-c4cccc(F)c4)cc3[C@@H]21 | 109% (active)
OC[C@@H]1Nc2ccc(-c3cccc(F)c3)cc2[C@H]2[C@@H]1CCN2Cc1ccncc1 | 114% (active)
C[C@H]1CN([C@@H](C)CO)S(=O)(=O)c2ccc(C#CC3CCCC3)cc2O[C@H]1CN(C)C(=O)Cc1ccncc1 | 110% (active)
O=C(C1CC1)N1CCCCN2[C@H](CO)[C@H](c3ccc(-c4cccc(F)c4)cc3)[C@H]2C1 | 99.1% (active)
COc1ccccc1C#Cc1ccc([C@@H]2[C@H](CO)N3CCCCN(C(=O)C4CCCC4)C[C@@H]23)cc1 | 99.8% (active)
O=S(=O)(Cc1ccccc1)N1CCCCN2[C@@H](CO)[C@H](c3ccc(-c4ccccc4)cc3)[C@@H]2C1 | 97.9% (active)
CC(=O)N1[C@H](CNC(=O)C2CC2)[C@@H](c2ccc(-c3cccc(F)c3)cc2)[C@@H]1CO | 19.2%
CN1c2ccc(-c3ccccc3)cc2[C@H]2[C@H](CCN2C(=O)Cc2ccccn2)[C@H]1CO | 88.9%
C[C@H](CO)N1C[C@H](C)[C@@H](CN(C)Cc2ccc(-c3ccccc3)cc2)Oc2ccc(NC(=O)CCC(F)(F)F)cc2CC1=O | 92.4%
COCC(=O)N(C)C[C@@H]1Oc2ncc(C#Cc3ccccc3OC)cc2C(=O)N([C@@H](C)CO)C[C@H]1C | 109% (active)
CN(C)CC#Cc1ccc([C@H]2[C@H]3CN(S(=O)(=O)c4ccccc4F)CCCCN3[C@H]2CO)cc1 | 83.2%
O=C(C1CCC1)N1CCCCN2[C@H](CO)[C@H](c3ccc(-c4ccncc4)cc3)[C@@H]2C1 | 103% (active)
C[C@H](CO)N1C[C@H](C)[C@H](CN(C)C(=O)Nc2cccc3ccccc23)Oc2ncc(C#Cc3ccccc3)cc2C1=O | 99.9% (active)
CCC(=O)N1CCCCN2[C@H](C1)[C@@H](c1ccc(/C=C/c3ccccc3)cc1)[C@@H]2CO | 102% (active)
O=S(=O)(Cc1ccccc1)N1CCCCN2[C@@H](CO)[C@H](c3ccc(-c4cccnc4)cc3)[C@@H]2C1 | 97.7% (active)
C[C@@H]1CCCCO[C@@H](CN(C)Cc2ccccc2)[C@H](C)CN([C@H](C)CO)C(=O)c2cc(NC(=O)Nc3cccc4ccccc34)ccc2O1 | 96.4% (active)
C[C@H]1CN([C@@H](C)CO)C(=O)c2cc(C#CC3CCCCC3)cnc2O[C@H]1CN(C)S(=O)(=O)c1ccccc1 | 108% (active)
